From the supplement of paper PMC8728848
This is one part of a sample in which the strongest signals are shown more often than they occur.

Legend:
Experiment in all cases: glycan array binding signal (z-score within array); higher = stronger binding
Settings in all cases: glycan notation: IUPAC condensed, linker removed
[1] = target: Gal(b1-4)GlcNAc(b1-3)Gal(b1-4)GlcNAc(b1-3)Gal(b1-4)GlcNAc(b1-2)Man(a1-3)[Gal(b1-4)GlcNAc(b1-3)Gal(b1-4)GlcNAc(b1-3)Gal(b1-4)GlcNAc(b1-2)Man(a1-6)]Man(b1-4)GlcNAc(b1-4)[Fuc(a1-6)]GlcNAc
Summary of the method: (§1)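 Glycan array data were curated from 3228 arrays in the Consortium for Functional Glycomics database and kept only where the protein sequence was available. Glycan names were converted to IUPAC-condensed notation, and columns mapping to the same glycan were averaged. The binding signal is a within-array Z-score, averaged across arrays of the same protein sequence at different concentrations or buffers and across linkers. Negative Z-scores can be read as non-binding.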

[2] = target: Gal(b1-4)GlcNAc(b1-3)Gal(b1-4)GlcNAc(b1-3)Gal(b1-4)GlcNAc(b1-3)Gal(b1-4)GlcNAc(b1-3)Gal(b1-4)GlcNAc(b1-2)Man(a1-3)[Gal(b1-4)GlcNAc(b1-3)Gal(b1-4)GlcNAc(b1-3)Gal(b1-4)GlcNAc(b1-3)Gal(b1-4)GlcNAc(b1-3)Gal(b1-4)GlcNAc(b1-2)Man(a1-6)]Man(b1-4)GlcNAc(b1-4)GlcNAc
Summary of the method: as §1

[3] = target: Gal(b1-4)GlcNAc(b1-3)Gal(b1-4)GlcNAc(b1-6)[Gal(b1-3)]GalNAc
Summary of the method: as §1

Gal6S(b1-4)Glc = target: Gal6S(b1-4)Glc
Summary of the method: as §1

Gal6S(b1-4)GlcNAc6S = target: Gal6S(b1-4)GlcNAc6S
Summary of the method: as §1

GalNAc(a1-3)GalNAc = target: GalNAc(a1-3)GalNAc
Summary of the method: as §1

[4] = target: GalNAc(b1-4)GlcNAc(b1-3)GalNAc(b1-4)GlcNAc
Summary of the method: as §1

GalNAc3S(b1-4)GlcNAc = target: GalNAc3S(b1-4)GlcNAc
Summary of the method: as §1

[5] = target: GlcNAc(a1-4)Gal(b1-4)GlcNAc(b1-3)Gal(b1-4)GlcNAc
Summary of the method: as §1

[6] = target: GlcNAc(a1-4)Gal(b1-4)GlcNAc(b1-3)Gal(b1-4)[Fuc(a1-3)]GlcNAc(b1-3)Gal(b1-4)[Fuc(a1-3)]GlcNAc
Summary of the method: as §1

[7] = target: GlcNAc(b1-2)[GlcNAc(b1-4)]Man(a1-3)[GlcNAc(b1-4)][GlcNAc(b1-2)[GlcNAc(b1-6)]Man(a1-6)]Man(b1-4)GlcNAc(b1-4)[Fuc(a1-6)]GlcNAc
Summary of the method: as §1

[8] = target: GlcNAc(b1-3)Gal(b1-4)GlcNAc(b1-3)Gal(b1-4)GlcNAc(b1-3)Gal(b1-4)GlcNAc(b1-3)Gal(b1-4)GlcNAc(b1-2)Man(a1-3)[GlcNAc(b1-3)Gal(b1-4)GlcNAc(b1-3)Gal(b1-4)GlcNAc(b1-3)Gal(b1-4)GlcNAc(b1-3)Gal(b1-4)GlcNAc(b1-2)Man(a1-6)]Man(b1-4)GlcNAc(b1-4)[Fuc(a1-6)]GlcNAc
Summary of the method: as §1

GlcNAc(b1-3)Man = target: GlcNAc(b1-3)Man
Summary of the method: as §1

Kdn(a2-3)Gal(b1-3)GlcNAc = target: Kdn(a2-3)Gal(b1-3)GlcNAc
Summary of the method: as §1

[9] = target: Kdn(a2-3)Gal(b1-4)[Fuc(a1-3)]GlcNAc
Summary of the method: as §1

Kdn(a2-6)Gal(b1-4)GlcNAc = target: Kdn(a2-6)Gal(b1-4)GlcNAc
Summary of the method: as §1

[10] = target: Neu5Ac(a2-3)Gal(b1-3)GalNAc(b1-3)Gal(a1-4)Gal(b1-4)Glc
Summary of the method: as §1

[11] = target: Neu5Ac(a2-3)Gal(b1-3)GalNAc(b1-4)[Neu5Ac(a2-3)]Gal(b1-4)Glc
Summary of the method: as §1

[12] = target: Neu5Ac(a2-3)Gal(b1-3)[Fuc(a1-4)]GlcNAc(b1-3)Gal(b1-3)[Fuc(a1-4)]GlcNAc
Summary of the method: as §1

[13] = target: Neu5Ac(a2-3)Gal(b1-3)[Fuc(a1-4)]GlcNAc(b1-3)Gal(b1-4)[Fuc(a1-3)]GlcNAc
Summary of the method: as §1

[14] = target: Neu5Ac(a2-3)Gal(b1-4)GlcNAc(b1-3)Gal(b1-4)[Fuc(a1-3)]GlcNAc
Summary of the method: as §1

[15] = target: Neu5Ac(a2-3)[Neu5Ac(a2-6)]GalNAc
Summary of the method: as §1

[16] = target: Neu5Ac(a2-6)Gal(b1-4)GlcNAc(b1-2)Man(a1-3)[Neu5Ac(a2-6)Gal(b1-4)GlcNAc(b1-2)Man(a1-6)]Man(b1-4)GlcNAc(b1-4)[Fuc(a1-6)]GlcNAc
Summary of the method: as §1

[17] = target: Neu5Ac(a2-6)Gal(b1-4)GlcNAc(b1-2)Man(a1-6)[GlcNAc(b1-2)Man(a1-3)]Man(b1-4)GlcNAc(b1-4)GlcNAc
Summary of the method: as §1

[18] = target: Neu5Ac(a2-8)Neu5Ac(a2-3)Gal(b1-3)GalNAc(b1-4)[Neu5Ac(a2-8)Neu5Ac(a2-3)]Gal(b1-4)Glc
Summary of the method: as §1

[19] = target: Neu5Ac(a2-8)Neu5Gc(a2-3)Gal(b1-4)GlcNAc
Summary of the method: as §1

B1: PX9937B-bvu-524-33-524 (Bacteroides vulgatus) (protein)
chain: GTAYWKNPDQFTAFNTGLHALLREKSYNFFLLGEPRADIYGDNPIGGEASQGMERLPFNTINKENVGISNYGDMYKIINQINQMIAKTTETTILTEATQNYYLGEAYGMRAYLYFHLLRSWGDVVLYLDYTEGQNLDLSNITKGVSPATEVMEQIKKDIQASENAFGSDYSFKLGRHFWSAAATQMLKGEAYLWSGRQMNGGNSDYTIAKNAFENVKKADVGLVTSSFKDIFSFENKKNKEMIFTIHNGKDEYEMWGGYYRMRLIPAQDKMVKIYCDENGNSFVGTPDAQLNGLTQLQVRREFYFKGFRNNDTRWTTSLKAVYKKDAQGVVSYFGPITYKFQGTMLEGGSTRSFLDDFPIYRYADCLLQLAMAKVLLGEDPTEEINAVRERAYGSKYFNEHKAEIAYPNDNDPEFYTDNKWMKPDNAGALEAILKERLREFMFEGKRWYDIRLLGWDYVHQYSSAEQSRLLWPIDAGTLTNNSALKQTPGYE
glycan array binding signal (z-score) [1]: 2.54 | glycan array binding signal (z-score) [2]: 8.61 | glycan array binding signal (z-score) [3]: 3.08 | glycan array binding signal (z-score) (Gal6S(b1-4)Glc): -0.101 | glycan array binding signal (z-score) (Gal6S(b1-4)GlcNAc6S): -0.297 | glycan array binding signal (z-score) (GalNAc(a1-3)GalNAc): -0.035 | glycan array binding signal (z-score) [4]: -0.144 | glycan array binding signal (z-score) (GalNAc3S(b1-4)GlcNAc): -0.324 | glycan array binding signal (z-score) [5]: -0.254 | glycan array binding signal (z-score) [6]: 0.453 | glycan array binding signal (z-score) [7]: -0.459 | glycan array binding signal (z-score) [8]: 5.78 | glycan array binding signal (z-score) (GlcNAc(b1-3)Man): 0.006 | glycan array binding signal (z-score) (Kdn(a2-3)Gal(b1-3)GlcNAc): -0.588 | glycan array binding signal (z-score) [9]: -0.28 | glycan array binding signal (z-score) (Kdn(a2-6)Gal(b1-4)GlcNAc): -0.409 | glycan array binding signal (z-score) [10]: -0.124 | glycan array binding signal (z-score) [11]: 0.323 | glycan array binding signal (z-score) [12]: -0.529 | glycan array binding signal (z-score) [13]: -0.189 | glycan array binding signal (z-score) [14]: 0.162 | glycan array binding signal (z-score) [15]: -0.279 | glycan array binding signal (z-score) [16]: 0.782 | glycan array binding signal (z-score) [17]: 0.042 | glycan array binding signal (z-score) [18]: -0.231 | glycan array binding signal (z-score) [19]: 5.74
